Assay outcomes as filed in PubChem.
ERG Ets-DNA blk – blocks human ERG Ets domain binding to DNA; Potency, µM (top dose mostly 76.9 µM), usual class: inhibitors; P11308; fluorescence polarization, His-ERG Ets domain / labelled DNA; hit rate 0.028% among 370,000; active = well fitted inhibition curve with a large enough effect in the polarisation, with a control signal flat; inconclusive = small, poorly fitted or top-dose-only effect, or effect the other way, or a change in a side signal; inactive = no such curve, though single readings can be large or run the other way; the % refers to the polarisation;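 note: polarization taken with two DNA probes labelled with fluorescein and Texas red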
Target sequence (P11308 whole entry, looked up, the tested form may be a part): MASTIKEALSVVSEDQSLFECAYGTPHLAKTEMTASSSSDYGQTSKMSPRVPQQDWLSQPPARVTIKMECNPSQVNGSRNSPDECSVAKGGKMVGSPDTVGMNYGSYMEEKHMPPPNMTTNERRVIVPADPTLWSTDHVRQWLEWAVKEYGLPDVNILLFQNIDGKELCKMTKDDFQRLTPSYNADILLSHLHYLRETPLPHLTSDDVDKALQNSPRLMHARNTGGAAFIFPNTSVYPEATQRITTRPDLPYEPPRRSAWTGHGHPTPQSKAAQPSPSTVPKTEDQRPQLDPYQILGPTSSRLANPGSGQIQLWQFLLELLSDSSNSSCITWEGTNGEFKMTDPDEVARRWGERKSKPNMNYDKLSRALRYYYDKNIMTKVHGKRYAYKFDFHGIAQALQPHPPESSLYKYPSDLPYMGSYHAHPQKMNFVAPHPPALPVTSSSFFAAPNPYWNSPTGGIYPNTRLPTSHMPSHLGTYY
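His-tagged ERG Ets domain (1 uM in the protein solution; 300mM KCl, 50mM Tris-HCl, 1mM EDTA, 1mM DTT, pH 7.5) received compound, then a probe mix of 5 nM fluorescein-DNA and 100nM Texas-615-DNA. Fluorescence polarization was read for both dyes.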
Menin-MLL TR inh – inhibitors of human menin-MLL interaction, mutant MLL peptide; AID 1768; O00255; hit rate 0.23% among 270,000; Potency, µM (doses to about 61.6 µM), hits mostly inhibitors; Menin + Texas Red MLL mutant peptide, fluorescence polarization; active = well fitted inhibition curve with a large enough effect in the polarisation, with a control signal flat, not every such curve was filed as active; inconclusive = small, poorly fitted or top-dose-only effect, or effect the other way, or a change in a side signal; inactive = no such curve, though single readings can be large or run the other way; the % refers to the polarisation
CXXC DNA block – blocks binding of human MLL CXXC domain to DNA; MLL-CXXC / FITC-HOXA9 DNA fluorescence polarization; Potency, µM (highest dose often 115 µM), usual class: inhibitors; hit rate 0.037% among 290,000; AID 2662; active = well fitted inhibition curve with a large enough effect in the polarisation, with a control signal flat, not every such curve was filed as active; inconclusive = small, poorly fitted or top-dose-only effect, or effect the other way, or a change in a side signal; inactive = no such curve, though single readings can be large or run the other way; the % refers to the polarisation
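Purified MLL-CXXC (added from a 7 uM solution) was preincubated 5 min at ambient with pinned compounds in 50 mM Tris-HCl pH 7.5, 50 mM NaCl, 1 mM DTT, 0.05% BSA. Fluorescein-labeled HOX-A9 DNA (50 nM solution) followed, 30 min, then polarization read.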
Menin-MLL FL inh – displaces fluorescein MLL peptide from human menin; Fluorescence polarization, fluorescein-MLL peptide displacement from menin; FP activity change, % at 61.4 µM; 290,000 tested, under 10 active; AID 1766; active = well fitted curve in the direction sought with a large enough effect in the polarisation, not every such curve was filed as active; inconclusive = small, poorly fitted or top-dose-only effect, or effect the other way, or a change in a side signal; inactive = no such curve, though single readings can be large or run the other way; the % refers to the polarisation
RGS12 GoLoco inh-1 – inhibitors of human Gai1-RGS12 GoLoco interaction (red fluorophore) | hit rate 0.44% among 230,000 | Potency, µM (highest dose often 61.6 µM), most hits filed as inhibitors | AID 880 | Gai1:RGS12 GoLoco peptide FP, rhodamine, 10 min | P63096; active = well fitted inhibition curve with a large enough effect, not every such curve was filed as active; inactive = no such curve, though single readings can be large or run the other way; note: nearly all actives have a fitted effect of over 30% in size
Target sequence (P63096 whole entry, looked up): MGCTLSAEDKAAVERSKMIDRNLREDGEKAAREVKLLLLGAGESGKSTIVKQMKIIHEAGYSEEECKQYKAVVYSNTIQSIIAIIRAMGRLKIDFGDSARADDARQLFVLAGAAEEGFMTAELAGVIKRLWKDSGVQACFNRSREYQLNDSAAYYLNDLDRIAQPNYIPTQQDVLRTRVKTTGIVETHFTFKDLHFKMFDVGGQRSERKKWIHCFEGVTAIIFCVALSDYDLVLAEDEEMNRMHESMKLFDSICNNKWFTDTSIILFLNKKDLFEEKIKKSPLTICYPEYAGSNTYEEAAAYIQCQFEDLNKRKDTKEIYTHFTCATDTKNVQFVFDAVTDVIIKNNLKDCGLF
RGS12 GoLoco inh-2 – disrupts Gai1 binding to human RGS12 GoLoco peptide | Potency, µM (doses to about 57.1 µM), most hits filed as inhibitors | shares compounds with RGS12 GoLoco inh-1 | AID 2390 | Gai1/rhodamine-RGS12 GoLoco peptide fluorescence polarization | hit rate 50% among 110
MLL CXXC Fl – MLL CXXC-DNA interaction inhibition, fluorescein FP | shares compounds with CXXC DNA block | MLL CXXC-DNA binding, fluorescein FP | Potency, µM (series often up to 345 µM), usual class: inhibitors | hit rate 70% among 200 | AID 624160; note: nearly all actives have a fitted effect of over 80% in size
MLL CXXC FP-TR – disrupts human MLL CXXC domain binding to DNA, Texas Red; hit rate 40% among 200; MLL CXXC-DNA binding, Texas Red fluorescence polarization; Potency, µM (doses to about 345 µM), actives largely listed as inhibitors; shares compounds with CXXC DNA block; note: nearly all actives have a fitted effect of over 75% in size
MLL CXXC TRF – inhibitors of human MLL CXXC domain-DNA interaction, HTRF format. shares compounds with CXXC DNA block. MLL CXXC-DNA binding, HTRF, biochemical. Potency, µM (highest dose often 172 µM), hits mostly inhibitors. hit rate 30% among 210. AID 624162; note: nearly all actives have a fitted effect of over 80% in size
Hits are given with their value; – = inactive; ? = inconclusive; · = not tested or not shown; ! = not confirmed by another sample; [ ] = remark or other dose. Shown is part of a subset that was picked to be rich in hits. Unless noted, calls come from the whole dose curve; as a rule, active = well fitted inhibition curve with a large enough effect; inconclusive = small, poorly fitted or top-dose-only effect; inactive = no such curve, though single readings can be large or run the other way.

SMILES	ERG Ets-DNA blk	Menin-MLL TR inh	CXXC DNA block	Menin-MLL FL inh	RGS12 GoLoco inh-1	RGS12 GoLoco inh-2	others
CCc1ccc(CNC(=O)C2Cc3cc(S(=O)(=O)N4CCCCCC4)ccc3N2C(C)=O)cc1 (centres undefined)	–	·	·	·	·	·
COCCn1c(=O)c(-c2ccc(OC)cc2)nc2cnc(N3CCN(C)CC3)nc21	·	–	·	–	–	·
CCc1cccc(C)c1NC(=O)COC(=O)c1c2c(nc3ccccc13)/C(=C\c1cccs1)CCC2	·	14.1µM	–	–	–	·
Cc1cc(C)c2c(=O)n(CC(=O)Nc3cccc(Cl)c3C)sc2n1	–	·	–	–	3.98µM	14.1µM
COc1ccc(NC(=O)c2cn3c4c(ccc(Cl)c4c2=O)OC(C)C3)cc1OC (centres undefined)	–	·	·	·	·	·
CCc1cccc(NC(=O)C(CC)n2nc(C)c3sc4ccccc4c3c2=O)c1 (centres undefined)	–	·	·	·	·	·
C=CCc1cc(/C=N\NC(=O)CSc2nnc(CCCc3ccc(OC)c(C)c3)o2)cc(OC)c1O	–	–	–	–	14.1µM	?
Cc1ccc(CSCC(=O)N/N=C/c2ccc(OCC(=O)Nc3ccc(C)cc3)cc2)cc1	–	–	–	–	–	·
COc1cc(C=C2C(=O)c3ccccc3C2=O)cc(OC)c1	–	·	?	–	–	·
CC1(C)OC(=O)C(=Cc2ccc(-c3ccc(Cl)c(C(=O)O)c3)o2)C(=O)O1	–	–	28.2µM	–	–	·	MLL CXXC Fl=15.9µM;MLL CXXC FP-TR=56.5µM;MLL CXXC TRF=38.5µM
CCC1=C[C@@H]2CN(C1)Cc1c([nH]c3ccccc13)[C@@](C(=O)OC)(c1cc3c(cc1OC)N(C)[C@@H]1[C@@](O)(C(=O)OC)[C@H](OC(C)=O)[C@]4(CC)C=CCN5CC[C@]31[C@@H]54)C2	·	–	–	–	·	·
Cc1ccc(NC(=O)COc2cccc(/C=C3\SC(=S)N(CCC(=O)O)C3=O)c2)cc1Cl	–	·	–	–	–	·
COc1ccc2c(c1)cc1c(=O)n(CC(=O)NC3CCCCC3)nc(C)n12	–	·	·	·	·	·
O=C(Nc1cccc(Nc2cc(Nc3cccc(C(F)(F)F)c3)ncn2)c1)C1CC1	·	·	·	·	·	–
CC1=NN(c2ccc(Cl)c(C(=O)O)c2)C(=O)/C1=C\c1ccc(-c2ccc(C(=O)O)cc2)o1	–	?	?	–	–	·	MLL CXXC Fl=28.3µM;MLL CXXC FP-TR=–;MLL CXXC TRF=–
CCC(=O)Nc1ccc(-c2nnc(SCC(=O)NCC3CCCO3)n2C)cc1 (centres undefined)	–	–	–	–	–	–
NC(=O)NOC[C@@H]1NC(=O)NC1=O	·	·	·	·	–[14.2 µM]	·
CCOC(=O)c1ccc2c(c1)n(CCO)c(C)[n+]2CC	–	–[11.7 µM]	–	–	1.6µM	·
O=C(CSc1nnc(-c2ccccc2)n1-c1ccccc1)NCc1ccco1	–	?	–	–	–	–
Cc1ccc(C2OC34CCCCCC3C(C#N)(C(=N)O4)C2(C#N)C#N)cc1 (centres undefined)	–	–	7.94µM	–	–	·	MLL CXXC Fl=–;MLL CXXC FP-TR=?;MLL CXXC TRF=–
COC(=O)c1ccc(NC(=O)c2c(NCc3ccc(OC)c(OC)c3)sc3c2CCCC3)cc1	–	·	·	·	·	·
CCc1cccc(C)c1NC(=O)CCn1c(=O)c2cccn2c2ccccc21	–	·	·	·	·	·
OC(COCc1ccccc1)COCc1ccccc1	–	·	·	·	·	·
CC(=O)Nc1c2c3c(cccc3n(C)c1=O)C(=O)c1ccccc1-2	–	–	–	?	–	·
COc1cc(C=C2C(=O)c3ccccc3C2=O)ccc1O	–	·	?	–	–	·	MLL CXXC Fl=28.3µM;MLL CXXC FP-TR=?;MLL CXXC TRF=–
SMILES	ERG Ets-DNA blk	Menin-MLL TR inh	CXXC DNA block	Menin-MLL FL inh	RGS12 GoLoco inh-1	RGS12 GoLoco inh-2	others
CC1(C)CC(=O)C(C(C2=C(O)CC(C)(C)CC2=O)c2ccc(O)c([N+](=O)[O-])c2)=C(O)C1	–	–	28.2µM	–	–	·	MLL CXXC Fl=17.9µM;MLL CXXC FP-TR=63.3µM;MLL CXXC TRF=7.69µM
CCN(CC)CCN1C(=O)c2cccc3cc(N)cc(c23)C1=O	–	–	35.5µM	?	–[14.2 µM]	·	MLL CXXC Fl=89.5µM;MLL CXXC FP-TR=?;MLL CXXC TRF=–
CC1=NOC(=O)/C1=C\c1ccc(-c2ccc(Cl)c(C(=O)O)c2)o1	–	–	?	–	–	·	MLL CXXC Fl=20µM;MLL CXXC FP-TR=89.5µM;MLL CXXC TRF=48.5µM
CCC(C)NC(=O)Nc1ccc(Br)cc1 (centres undefined)	–	–	–	–	–	·
CC(=O)[C@]1(O)Cc2c(O)c3c(c(O)c2[C@@H](O[C@H]2C[C@H](N)[C@H](O)[C@H](C)O2)C1)C(=O)c1c(O)cccc1C3=O	·	?	?	?	0.794µM	·	MLL CXXC Fl=6.33µM;MLL CXXC FP-TR=22.5µM;MLL CXXC TRF=–
Cn1c(=S)[nH]c(=O)c2ncc(=O)[nH]c21	14µM	?	–	–	–	·
CCOC(=O)/C(C#N)=C1\SS/C(=C(/C#N)C(=O)OCC)S1	·	?	17.8µM	?	–	·	MLL CXXC Fl=25.2µM;MLL CXXC FP-TR=63.3µM;MLL CXXC TRF=4.85µM
CCn1c(SCC(=O)N(C(C)C)C(C)C)nnc1-c1cc2ccccc2cc1O	–	?	–	–	3.16µM	?
CC(C)Oc1ccc(CNC(=O)CCCn2c(=O)c3cccn3c3cccnc32)cc1	–	·	·	·	·	·
CO/N=C(/C(=O)N[C@H]1C(=O)N2C(C(=O)O)=C(COC(C)=O)CSC12)c1csc(N)n1 (some centres undefined)	·	–	·	–	7.94µM	–
O=C(CSCc1ccccc1)N/N=C/c1ccc(OCC(=O)N2CCCCC2)cc1	–	–	–	–	–	–
CC(=O)OCCCN1C(=O)c2cccc3cc(Br)cc(c23)C1=O	·	–	–	–	·	·
Cc1cc2oc3ccc(NCCCn4ccnc4)cc3c(=O)c2cc1C	17.8µM	·	·	·	·	·
COc1ccc(CSCC(=O)N/N=C/c2ccc(OCC(=O)N3CCCCC3)cc2)cc1	·	–	–	–	3.55µM	?
O=C1NN(c2ccccc2)C(=O)/C1=C/c1ccc(-c2ccc(C(=O)O)cc2)o1	–	?	31.6µM	–	·	·	MLL CXXC Fl=89.5µM;MLL CXXC FP-TR=142µM;MLL CXXC TRF=?
CC(=O)[C@]1(O)Cc2c(O)c3c(c(O)c2[C@@H](O[C@H]2C[C@H](N)[C@H](O)[C@H](C)O2)C1)C(=O)c1ccccc1C3=O	3.16µM	?	?	?	1.58µM	·	MLL CXXC Fl=2µM;MLL CXXC FP-TR=100µM;MLL CXXC TRF=–
OC1(c2ccccc2Cl)NN=C2CCCCCN21 (centres undefined)	–	–	–	–	–	·
Cn1ccnc1SCC(=O)c1ccc2ccccc2c1	–	–	?	–	–	·
CC[C@@]1(O)C(=O)OCc2c1cc1n(c2=O)Cc2cc3c(CN(C)C)c(O)ccc3nc2-1	–	–	44.7µM	?	–[14.2 µM]	·	MLL CXXC Fl=31.7µM;MLL CXXC FP-TR=–;MLL CXXC TRF=–
COC(=O)c1ccc(NC(=O)NC(C)c2c(-n3cccc3)sc(C)c2C)cc1 (centres undefined)	–	·	·	·	·	·
COc1ccccc1NC(=O)c1sc(-c2ccc(Cl)cc2)cc1N	–	·	·	·	·	·
